66 molecules from PubChem BioAssay AID1209 (Sanford-Burnham Center for Chemical Genomics, 2008) can be followed below.

Screen size: about 190,000 compounds; about 810 (0.43%) were called active. The list comes from a sample in which actives are over-represented; it also holds similar structures and randomly drawn compounds. Unmarked numbers belong to inactive results. No stated cut-off is given here; in the data, active means inhibition above about 50%; inactive means the rest.

In this test the target is Mannose-6-phosphate isomerase (Homo sapiens) (UniProt P34949). The test can be described thus: MPI enzyme activity inhibition – biochemical, fluorescence intensity, coupled assay, primary screen (AID 1209).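 Further: plate controls were DMSO vehicle for no effect and wells lacking substrate for full effect.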 To be noted: purified PMI enzyme, at 20 µM, stronger effect = higher value.
Mannose-6-phosphate isomerase (Homo sapiens), sequence (P34949 whole entry, looked up): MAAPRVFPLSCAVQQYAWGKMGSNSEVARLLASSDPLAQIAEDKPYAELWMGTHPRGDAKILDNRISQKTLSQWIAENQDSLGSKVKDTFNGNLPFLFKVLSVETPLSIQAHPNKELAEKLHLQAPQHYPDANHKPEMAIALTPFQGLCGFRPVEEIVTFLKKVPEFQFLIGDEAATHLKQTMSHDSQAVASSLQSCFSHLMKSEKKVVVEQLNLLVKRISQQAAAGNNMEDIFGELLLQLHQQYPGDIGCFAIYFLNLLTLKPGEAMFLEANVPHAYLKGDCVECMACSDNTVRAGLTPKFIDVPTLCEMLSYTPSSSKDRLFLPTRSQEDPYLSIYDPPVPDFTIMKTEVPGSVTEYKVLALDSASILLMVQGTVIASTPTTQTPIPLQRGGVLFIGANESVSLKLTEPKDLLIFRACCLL
`Cc1cc2n(n1)SC(Nc1cc(Cl)ccc1Cl)N2` (stereo unspecified): the inhibition (usually the change of the read-out against control, counted positive when it falls) was 19.6%.

In the case of `COc1cccc(C=Nc2cc(C)cc(C)c2)c1O`, the inhibition was -1.7%.

`Cc1ccc(N2C(=O)C3Sc4[nH]c(=O)sc4C(c4ccccc4)C3C2=O)cc1` (stereo unspecified): the inhibition was 11.4%.

Regarding `C=CCn1c(C)cc(C(=O)Cn2nc(C(=O)O)c3ccccc3c2=O)c1C`, the inhibition is 0.5%.

With `COc1ccc(CC2(C)OC(c3ccc(Cl)cc3)=NN2C(C)=O)cc1` (stereo unspecified), the inhibition was 19%.

For the molecule `Oc1c(C(c2ccccn2)N2CCOCC2)ccc2cccnc12` (stereo unspecified), the inhibition was 60.9% (active).

Turning to `Cc1ccc(S(=O)(=O)Nc2ccc(O)c(Sc3ncn[nH]3)c2)cc1`, the inhibition is 15.2%.

On to `COc1cc(OC)cc(-n2nnnc2SCC(=O)Nc2ccc(C(C)=O)cc2)c1`, for which the inhibition is 5.1%.

Regarding `COc1ccc(OC)c(NC(=O)C2C(C(=O)O)C3(Cl)C(Cl)=C(Cl)C2(Cl)C3(Cl)Cl)c1` (stereo unspecified), the inhibition is 18.2%.

With `CCN(CC)CCOC(=O)c1c(C)oc2ccc(O)cc12`, the inhibition is 81.6% (active).

With `CC(C)N=c1scc(-c2cccs2)n1/N=C/c1ccc(O)c(O)c1O`, the inhibition is 75.9% (active).

For the molecule `CCOC(=O)N1CCN(Cc2ccccn2)CC1`, the inhibition was 3.7%.

As for `NC(=O)c1c(NC(=O)CCCn2cnc([N+](=O)[O-])n2)sc2c1CCCC2`, the inhibition is 55.6% (active).

Regarding `COc1cc2cc(CN(CCc3cccc(C)c3)C(=S)NCCCN3CCOCC3)c(=O)[nH]c2cc1OC`, the inhibition was 10.1%.

In the case of `O=C(C1CCCN(CCCc2ccccc2)C1)N1CCCCCC1` (stereo unspecified), the inhibition was -9.9%.

Consider `CCOC(=O)c1cnc2c(-c3ccccc3)c(C)nn2c1N`, for which the inhibition is 9.6%.

With `O=C(COC(=O)c1ccccc1Br)NCCC1=CCCCC1`, the inhibition was 5.8%.

Regarding `O=C(N/N=C/c1ccc(N2CCOCC2)o1)c1cccc(C(F)(F)F)c1`, the inhibition was -5.7%.

As to `O=C1NC(=O)/C(=C\c2ccc(O)cc2O)S1`, the inhibition was 53.5% (active).

As for `O=[N+]([O-])c1ccc(Sc2n[nH]c(-c3ccccc3)n2)nc1`, the inhibition is 16.5%.

Consider `Cc1nc2ccccc2c(=O)n1/N=C/c1cn(-c2ccccc2)nc1-c1cccs1`, for which the inhibition is -10.8%.

As for `COc1ccc(C(=O)NCC(=O)OCC(=O)N2CC(C)CC(C)C2)cc1` (stereo unspecified), the inhibition was 8.6%.

For `CCc1ccc2c(c1)CCCN2C(=O)c1ccccc1C(=O)O`, the inhibition is 0.4%.

In the case of `COc1ccc(OCc2nnc(SCC(=O)N(C)Cc3ccccc3)n2N)cc1`, the inhibition is 50.1% (active).

For `COc1ccc(C2CN=NC23CCCc2ccccc2C3=O)cc1` (stereo unspecified), the inhibition is 3.1%.

With `CCN(CC)CCn1c(=N)n(CC(O)c2ccc(OC)c(OC)c2)c2ccccc21` (stereo unspecified), the inhibition is -0.3%.

On to `NNC(=O)c1cc(O)c(O)c(O)c1`, for which the inhibition is 51.2% (active).

As for `Oc1ccc(CN2CCCCC2)c2cccnc12`, the inhibition was 43.3%.

Consider `O=C(NC(Nc1ncccn1)C(=O)c1ccccc1)c1ccccc1` (stereo unspecified), for which the inhibition is -2%.

With `N#Cc1c(NC(=O)CSc2n[nH]c(Cc3ccccc3)n2)oc(-c2ccccc2)c1-c1ccccc1`, the inhibition is -1.5%.

Regarding `c1ccc(-c2ccccc2-n2cnnn2)cc1`, the inhibition is -7.6%.

In the case of `O=C(N/N=C/c1ccccc1)c1[nH]c2ccc(Br)cc2c1-c1ccccc1`, the inhibition was 15.4%.

In the case of `Cc1ccc(C(=O)c2c[nH]cc2-c2ccccc2)cc1`, the inhibition was -1%.

On to `O=C(O)c1cc2c(ccc3ccccc32)o1`, for which the inhibition was 4.1%.

Turning to `NCc1oc(-c2ccccc2)cc1C(=O)O`, the inhibition is -55.4%.

`CCCCCCCNC(=O)COc1ccc2c(c1)C(=O)CC(C)(C)O2`: the inhibition was 2.9%.

Take `O=C(CSc1ccc(-c2ccc(Br)cc2)nn1)N1CCOCC1`: the inhibition is -1.9%.

Regarding `Cc1sc(NC(=O)CSc2nnnn2C)c(C#N)c1C`, the inhibition was 4.7%.

For `CCN(C(=O)c1ccnn1C)c1ccccc1`, the inhibition was -6.3%.

With `O=C(COc1ccccc1Cl)NC(=S)Nc1ccc(CN2CCOCC2)cc1`, the inhibition is 17.4%.

As to `CCOC(=O)c1c(-c2cccs2)csc1NC(C)=O`, the inhibition is 7.1%.

For the molecule `O=C1NC(=S)S/C1=C\c1ccc(SCc2ccccc2)o1`, the inhibition is 80.4% (active).

For the molecule `CCNc1nc(NCC)nc(N/N=C/c2ccc(O)c(O)c2)n1`, the inhibition is 61.4% (active).

As to `CCCCNC(=O)CCC(=O)NNc1nc2ccccc2c2nc(C)nn12`, the inhibition is 6.3%.

For `O=C(NCC(=O)N(Cc1cccs1)C(C(=O)NC1CCCCC1)c1ccco1)c1ccco1` (stereo unspecified), the inhibition is 11%.

As to `COc1ccc(NC(=O)c2cccc(S(=O)(=O)Nc3ccc(Br)cc3)c2)cn1`, the inhibition is 12.5%.

For the molecule `Cc1ccc(NC(=O)C2CCN(S(=O)(=O)c3c(C)noc3/C=C/c3ccco3)CC2)nc1`, the inhibition was 9.1%.

With `CC(C)NC(=O)C1CCN(Cc2cnn(-c3ccccc3)c2-n2cccc2)CC1`, the inhibition was -1.9%.

Take `CN(CCO)c1cc(N2CCC3(CC2)OCCO3)c2nonc2c1[N+](=O)[O-]`: the inhibition is 6%.

Take `CCc1ccc(CN(C)C(=O)c2cc(COc3c(F)cccc3F)on2)cc1`: the inhibition is 18.2%.

For the molecule `CC(=O)NC1C(=O)N=C(SCC(=O)NC2CCCCC2)NC1=O` (stereo unspecified), the inhibition is -8.4%.

On to `COc1cccc(N2C(=O)/C(=C\c3cccs3)NC2=S)c1`, for which the inhibition was -20.3%.

As for `NC(=S)Nc1cc2ccccc2c2ccccc12`, the inhibition was 67.5% (active).

With `Cc1cccc(C(=O)NC2CC3CCCC(C2)N3S(=O)(=O)c2ccccc2)c1` (stereo unspecified), the inhibition was 12.2%.

`CCOc1cc(C(=O)Nc2cccc(C(C)=O)c2)ccc1OCC(=O)N1CCCCC1`: the inhibition is 8.7%.

On to `COc1ccc(/C=N/Nc2nc(N3CCCC3)nc(N3CCCC3)n2)cc1O`, for which the inhibition was -10.3%.

As for `Cc1ccc(OCC(=O)NCc2ccccc2)c([N+](=O)[O-])n1`, the inhibition is 20.4%.

`Cc1cc(SCC(=O)N/N=C/c2ccc(O)c(O)c2)c(C)cc1Br`: the inhibition is 18%.

Regarding `CCOC(=O)Nc1ccc(OCc2nnc3c4ccccc4c(C)nn23)cc1`, the inhibition is 3.7%.

In the case of `COc1ccc(-n2nc(C(=O)NCC(=O)NCc3ccco3)c3ccccc3c2=O)cc1`, the inhibition was 0.1%.

Turning to `COc1cc2c(C#N)c(N3CCN(C)CC3)nc(N)c2c(N)n1`, the inhibition was 42.5%.

Consider `Cc1cc2cc(C=O)c(Cl)nc2cc1C`, for which the inhibition is 61.2% (active).

As for `C/C(O)=c1/ccc2cccc3nc(C)nc1c23`, the inhibition is 42.6%.

As for `CCC1CCCCN1C(=O)COc1cccc2c1CCN(C)C2=O` (stereo unspecified), the inhibition is -3.6%.

`NS(=O)(=O)c1ccc(CCNC(=O)CSc2ncnc3ccccc23)cc1`: the inhibition was 7.5%.

Turning to `CCC(NC(C)C)C(O)c1ccc(O)c2[nH]c(=O)ccc12` (stereo unspecified), the inhibition was 4.3%.
